Results on nine sequences are retold here after paper PMC7862700, “An all-to-all approach to the identification of sequence-specific readers for epigenetic DNA modifications on cytosine”.

What all share (test): DAPPL (digital affinity profiling via proximity ligation, sequencing); 10 mM Tris-HCl pH 7.5, 50 mM NaCl, 1 mM DTT, 4% glycerol, room temperature, 30 min; GST-TFs on glutathione beads, 16-mer random dsDNA library, 0.1% formaldehyde crosslink after washing; high values mean tight binding
Holding throughout (settings): protein: recombinant; tags: N-terminal GST; dsDNA, one strand shown

One assay has as its target T1, ERF (Homo sapiens, UniProt P50548 1-548).
T1 sequence: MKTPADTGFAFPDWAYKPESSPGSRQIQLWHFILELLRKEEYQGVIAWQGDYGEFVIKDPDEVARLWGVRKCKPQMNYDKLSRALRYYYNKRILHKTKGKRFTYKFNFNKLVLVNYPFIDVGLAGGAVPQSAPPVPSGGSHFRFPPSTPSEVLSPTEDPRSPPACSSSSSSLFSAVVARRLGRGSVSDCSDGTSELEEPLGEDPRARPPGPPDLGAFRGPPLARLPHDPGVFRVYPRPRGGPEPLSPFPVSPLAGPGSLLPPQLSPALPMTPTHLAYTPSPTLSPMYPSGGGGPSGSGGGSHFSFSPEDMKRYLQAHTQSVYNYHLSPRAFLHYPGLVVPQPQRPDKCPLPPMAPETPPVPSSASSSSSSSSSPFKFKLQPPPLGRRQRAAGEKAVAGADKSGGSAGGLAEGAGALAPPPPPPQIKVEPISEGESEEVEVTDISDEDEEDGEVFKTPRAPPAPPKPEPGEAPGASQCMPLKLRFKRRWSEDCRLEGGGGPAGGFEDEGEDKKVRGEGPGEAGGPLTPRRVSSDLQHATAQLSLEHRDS
Summed up:
(§1)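 Each value of binding signal is a hexamer's read frequency for a factor divided by the same hexamer's frequency in the tag-only sample. Barcoded, bead-captured GST fusions of human transcription factors made in yeast were pooled with that sample and incubated with 200 nmole of a random double-stranded 16-mer DNA library in Tris/NaCl/DTT/glycerol buffer at room temperature for 30 min. Washing, 0.1% formaldehyde crosslinking, proximity ligation, PCR and Illumina NextSeq500 sequencing followed.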

The target of another assay is T2, ETV3L (Homo sapiens, UniProt Q6ZN32 1-361).
T2 sequence: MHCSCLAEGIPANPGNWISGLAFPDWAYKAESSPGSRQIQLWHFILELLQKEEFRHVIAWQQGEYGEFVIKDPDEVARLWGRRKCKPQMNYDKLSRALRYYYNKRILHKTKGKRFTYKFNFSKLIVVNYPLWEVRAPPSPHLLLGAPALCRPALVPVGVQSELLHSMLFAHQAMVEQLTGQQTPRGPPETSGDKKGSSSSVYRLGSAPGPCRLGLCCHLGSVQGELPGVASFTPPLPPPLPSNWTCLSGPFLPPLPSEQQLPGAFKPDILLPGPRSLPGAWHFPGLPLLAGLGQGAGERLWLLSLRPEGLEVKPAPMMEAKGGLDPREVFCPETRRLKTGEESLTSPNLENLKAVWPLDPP
A digest of the protocol:
as §1

For another assay, the target named is T3, ETS2 (Homo sapiens, UniProt P15036 1-469).
T3 sequence: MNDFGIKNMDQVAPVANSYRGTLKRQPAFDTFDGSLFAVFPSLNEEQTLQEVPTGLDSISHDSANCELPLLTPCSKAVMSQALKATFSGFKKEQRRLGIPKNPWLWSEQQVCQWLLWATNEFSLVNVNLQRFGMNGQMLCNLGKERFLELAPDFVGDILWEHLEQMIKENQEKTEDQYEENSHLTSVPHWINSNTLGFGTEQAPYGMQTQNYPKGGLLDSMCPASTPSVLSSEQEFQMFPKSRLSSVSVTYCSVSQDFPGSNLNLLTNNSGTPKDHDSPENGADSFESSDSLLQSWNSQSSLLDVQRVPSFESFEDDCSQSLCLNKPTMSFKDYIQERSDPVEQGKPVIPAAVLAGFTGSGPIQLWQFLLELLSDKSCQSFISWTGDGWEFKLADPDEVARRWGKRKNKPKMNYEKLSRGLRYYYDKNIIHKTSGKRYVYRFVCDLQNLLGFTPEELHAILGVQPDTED
A digest of the protocol: as §1

In a further assay the target is T4, SPDEF (Homo sapiens, UniProt O95238 1-335).
T4 sequence: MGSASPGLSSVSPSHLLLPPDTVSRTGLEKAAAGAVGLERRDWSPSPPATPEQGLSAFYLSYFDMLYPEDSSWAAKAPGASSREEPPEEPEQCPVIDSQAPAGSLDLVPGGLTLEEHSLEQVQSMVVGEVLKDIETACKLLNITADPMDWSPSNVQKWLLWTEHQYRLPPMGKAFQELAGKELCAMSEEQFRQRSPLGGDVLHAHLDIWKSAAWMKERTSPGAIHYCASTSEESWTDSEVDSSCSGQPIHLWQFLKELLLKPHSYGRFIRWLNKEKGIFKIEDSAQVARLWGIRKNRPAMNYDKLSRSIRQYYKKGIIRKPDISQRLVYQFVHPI
Summed up: as §1

For a further assay, the target named is T5, ETV7 (Homo sapiens, UniProt Q9Y603 1-341).
T5 sequence: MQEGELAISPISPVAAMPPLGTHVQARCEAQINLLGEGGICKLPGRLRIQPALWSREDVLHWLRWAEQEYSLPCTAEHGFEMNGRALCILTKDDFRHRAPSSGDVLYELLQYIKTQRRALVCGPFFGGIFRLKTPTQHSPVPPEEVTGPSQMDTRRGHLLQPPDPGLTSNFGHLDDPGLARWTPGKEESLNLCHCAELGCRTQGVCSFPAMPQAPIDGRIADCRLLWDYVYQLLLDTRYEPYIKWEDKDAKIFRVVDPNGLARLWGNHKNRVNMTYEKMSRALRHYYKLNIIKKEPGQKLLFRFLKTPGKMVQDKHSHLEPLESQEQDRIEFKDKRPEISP
Summed up: as §1

The target in the next assay is T6, ELF5 (Homo sapiens, UniProt Q9UKW6-2 1-255).
T6 sequence: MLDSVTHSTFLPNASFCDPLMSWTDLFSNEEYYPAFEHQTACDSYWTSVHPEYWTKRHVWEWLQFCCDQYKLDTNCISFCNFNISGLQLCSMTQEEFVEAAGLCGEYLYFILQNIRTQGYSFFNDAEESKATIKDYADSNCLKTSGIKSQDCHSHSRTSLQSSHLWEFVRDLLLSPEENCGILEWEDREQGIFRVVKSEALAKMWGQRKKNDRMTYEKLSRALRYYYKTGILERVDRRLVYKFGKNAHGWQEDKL
A digest of the protocol: as §1

A further assay concerns the target T7, ETV3 (Homo sapiens, UniProt P41162-2 1-143).
T7 sequence: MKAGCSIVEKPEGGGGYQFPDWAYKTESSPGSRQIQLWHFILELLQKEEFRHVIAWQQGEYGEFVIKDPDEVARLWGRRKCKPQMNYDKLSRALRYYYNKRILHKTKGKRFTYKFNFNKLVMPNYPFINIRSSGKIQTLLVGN
Summed up:
as §1

Another assay deals with ETV6 (Homo sapiens, UniProt P41212 1-452). A digest of the protocol: as §1
ETV6, sequence (P41212 whole entry): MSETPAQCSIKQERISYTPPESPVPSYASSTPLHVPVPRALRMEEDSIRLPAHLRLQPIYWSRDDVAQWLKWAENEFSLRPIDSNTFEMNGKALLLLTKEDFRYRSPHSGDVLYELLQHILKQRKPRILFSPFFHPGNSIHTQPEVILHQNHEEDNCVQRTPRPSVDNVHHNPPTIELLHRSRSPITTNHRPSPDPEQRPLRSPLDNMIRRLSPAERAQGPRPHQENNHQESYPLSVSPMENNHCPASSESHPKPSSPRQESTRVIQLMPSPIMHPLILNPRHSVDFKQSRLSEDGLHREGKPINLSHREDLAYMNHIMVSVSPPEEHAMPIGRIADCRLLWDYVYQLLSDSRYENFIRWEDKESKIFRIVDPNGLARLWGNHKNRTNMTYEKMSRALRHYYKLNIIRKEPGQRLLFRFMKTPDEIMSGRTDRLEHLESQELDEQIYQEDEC

Take GTCTTC: the binding signal with ERF was 1.29 fold enrichment (6-mer frequency, TF over GST control); with ETV3L, 1.23 fold enrichment (6-mer frequency, TF over GST control); in the assay with ETS2 it was 1.4 fold enrichment (6-mer frequency, TF over GST control); with SPDEF it was 1.27 fold enrichment (6-mer frequency, TF over GST control); with ETV7, 1.14 fold enrichment (6-mer frequency, TF over GST control); in the assay with ELF5, 1.72 fold enrichment (6-mer frequency, TF over GST control). Moreover, the binding signal with ETV3 was 1.4 fold enrichment (6-mer frequency, TF over GST control); with ETV6, 1.32 fold enrichment (6-mer frequency, TF over GST control).
Take ACAACT: the binding signal is 1.4 fold enrichment (6-mer frequency, TF over GST control) with ERF; 1.36 fold enrichment (6-mer frequency, TF over GST control) with ETV3L; 1.39 fold enrichment (6-mer frequency, TF over GST control) in the assay with ETS2; 1.43 fold enrichment (6-mer frequency, TF over GST control) with SPDEF; 1.14 fold enrichment (6-mer frequency, TF over GST control) with ETV7; 1.36 fold enrichment (6-mer frequency, TF over GST control) in the assay with ELF5. Besides, the binding signal was 1.35 fold enrichment (6-mer frequency, TF over GST control) with ETV3 and 1.34 fold enrichment (6-mer frequency, TF over GST control) with ETV6.
Regarding GTAGCA, the binding signal in the assay with ERF was 1.22 fold enrichment (6-mer frequency, TF over GST control); in the assay with ETV3L, 1.04 fold enrichment (6-mer frequency, TF over GST control); with ETS2, 1.02 fold enrichment (6-mer frequency, TF over GST control); with SPDEF, 1.08 fold enrichment (6-mer frequency, TF over GST control); with ETV7 it was 1.06 fold enrichment (6-mer frequency, TF over GST control); with ELF5 it was 1.1 fold enrichment (6-mer frequency, TF over GST control). Also, the binding signal is 1.05 fold enrichment (6-mer frequency, TF over GST control) with ETV3 and 1.03 fold enrichment (6-mer frequency, TF over GST control) in the assay with ETV6.
For the sequence TATGCC, the binding signal was 1.16 fold enrichment (6-mer frequency, TF over GST control) with ERF; 1.12 fold enrichment (6-mer frequency, TF over GST control) with ETV3L; 1.21 fold enrichment (6-mer frequency, TF over GST control) with ETS2; 1.23 fold enrichment (6-mer frequency, TF over GST control) with SPDEF; 1.19 fold enrichment (6-mer frequency, TF over GST control) with ETV7; 1.14 fold enrichment (6-mer frequency, TF over GST control) with ELF5. For the same sequence, the binding signal in the assay with ETV3 is 1.17 fold enrichment (6-mer frequency, TF over GST control); with ETV6 it was 1.22 fold enrichment (6-mer frequency, TF over GST control).
As to ACCTCA, the binding signal with ERF was 1.23 fold enrichment (6-mer frequency, TF over GST control); with ETV3L it was 1.29 fold enrichment (6-mer frequency, TF over GST control); with ETS2, 1.21 fold enrichment (6-mer frequency, TF over GST control); with SPDEF, 1.09 fold enrichment (6-mer frequency, TF over GST control); with ETV7, 1.04 fold enrichment (6-mer frequency, TF over GST control); with ELF5, 1.11 fold enrichment (6-mer frequency, TF over GST control). For the same sequence, the binding signal in the assay with ETV3 was 1.18 fold enrichment (6-mer frequency, TF over GST control); with ETV6, 1.17 fold enrichment (6-mer frequency, TF over GST control).
Consider GGAAAA, for which the binding signal in the assay with ERF is 1.12 fold enrichment (6-mer frequency, TF over GST control); with ETV3L, 1.31 fold enrichment (6-mer frequency, TF over GST control); with ETS2, 1.27 fold enrichment (6-mer frequency, TF over GST control); with SPDEF it was 1.12 fold enrichment (6-mer frequency, TF over GST control); in the assay with ETV7 it was 1.26 fold enrichment (6-mer frequency, TF over GST control); with ELF5, 1.67 fold enrichment (6-mer frequency, TF over GST control). Moreover, the binding signal with ETV3 was 1.31 fold enrichment (6-mer frequency, TF over GST control); with ETV6, 1.53 fold enrichment (6-mer frequency, TF over GST control).
Take TAACGA: the binding signal is 1.03 fold enrichment (6-mer frequency, TF over GST control) in the assay with ERF; 1.04 fold enrichment (6-mer frequency, TF over GST control) in the assay with ETV3L; 1.12 fold enrichment (6-mer frequency, TF over GST control) with ETS2; 1.16 fold enrichment (6-mer frequency, TF over GST control) with SPDEF; 1.1 fold enrichment (6-mer frequency, TF over GST control) with ETV7; 1.06 fold enrichment (6-mer frequency, TF over GST control) with ELF5. The binding signal was 1.06 fold enrichment (6-mer frequency, TF over GST control) with ETV3 and 1.08 fold enrichment (6-mer frequency, TF over GST control) in the assay with ETV6.
As to CAACCC, the binding signal in the assay with ERF was 1.22 fold enrichment (6-mer frequency, TF over GST control); with ETV3L, 1.25 fold enrichment (6-mer frequency, TF over GST control); in the assay with ETS2, 1.28 fold enrichment (6-mer frequency, TF over GST control); with SPDEF it was 1.2 fold enrichment (6-mer frequency, TF over GST control); in the assay with ETV7, 1.15 fold enrichment (6-mer frequency, TF over GST control); in the assay with ELF5, 1.2 fold enrichment (6-mer frequency, TF over GST control). Also, the binding signal with ETV3 is 1.27 fold enrichment (6-mer frequency, TF over GST control); with ETV6, 1.22 fold enrichment (6-mer frequency, TF over GST control).
On to TACGGC, for which the binding signal with ERF is 1.32 fold enrichment (6-mer frequency, TF over GST control); with ETV3L it was 1.26 fold enrichment (6-mer frequency, TF over GST control); in the assay with ETS2 it was 1.22 fold enrichment (6-mer frequency, TF over GST control); in the assay with SPDEF, 1.18 fold enrichment (6-mer frequency, TF over GST control); in the assay with ETV7, 1.13 fold enrichment (6-mer frequency, TF over GST control); in the assay with ELF5, 1.2 fold enrichment (6-mer frequency, TF over GST control). Moreover, the binding signal in the assay with ETV3 was 1.21 fold enrichment (6-mer frequency, TF over GST control); with ETV6 it was 1.2 fold enrichment (6-mer frequency, TF over GST control).
